Measurements taken from ChEMBL document CHEMBL3433997, “St. Jude Leishmania screening dataset” (2016).

These compounds were tested against Solute carrier family 2, facilitated glucose transporter member 1 (Homo sapiens) (UniProt P11166) (assay: ST_JUDE_LEISH: Cytotoxicity at 2uM final concentration against transgenic Leishmania Mexicana promastigotes LmGLUT1 that are glucose transport deficient and complemented with the human glucose transporter GLUT1. Activity is measured by DNA content using SYBR green in vitro).
Chain of Solute carrier family 2, facilitated glucose transporter member 1 (Homo sapiens) (P11166 whole entry): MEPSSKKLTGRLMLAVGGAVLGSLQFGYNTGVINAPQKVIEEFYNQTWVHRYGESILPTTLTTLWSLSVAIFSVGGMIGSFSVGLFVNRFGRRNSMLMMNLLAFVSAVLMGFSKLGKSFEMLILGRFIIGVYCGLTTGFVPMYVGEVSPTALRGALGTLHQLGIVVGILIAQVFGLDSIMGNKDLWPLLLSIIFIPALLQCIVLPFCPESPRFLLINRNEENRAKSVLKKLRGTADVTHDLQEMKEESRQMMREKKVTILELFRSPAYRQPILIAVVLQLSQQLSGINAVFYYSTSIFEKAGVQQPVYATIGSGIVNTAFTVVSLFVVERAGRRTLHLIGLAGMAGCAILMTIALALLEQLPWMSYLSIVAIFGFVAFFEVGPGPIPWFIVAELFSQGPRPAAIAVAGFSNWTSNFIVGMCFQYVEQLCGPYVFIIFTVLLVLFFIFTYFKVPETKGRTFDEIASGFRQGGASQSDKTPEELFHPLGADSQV
Format: functional

Row | SMILES | inhibition
1 | COc1cccc(N(CCCN2C(=O)c3cccc4cccc(c34)C2=O)C(=O)c2ccccc2C)c1 | 5.96%
2 | CCN(CC)CCCN(CCCN(CC)CC)c1cc(C)nc(Nc2ccc3cc(Br)ccc3c2)n1 | 1.34%
3 | O=C(NCCCCN1CCC(c2ccc3c(c2OCc2ccccn2)CCCC3)CC1)c1ccc(NC(=O)c2ccc(Cl)cc2)cc1 | 2.21%
4 | CN1CCN(CCCN(Cc2csc(-c3ccc(CNCc4ccccc4)cc3)n2)C(=O)Nc2cc(Cl)cc(Cl)c2)CC1 | 9.09%
5 | CCNC(=O)Nc1cccc(-c2cccc(-c3nc4cc(C(F)(F)F)ccc4[nH]3)c2)c1 | 10%
6 | COc1cc(Cc2cnc(N)nc2N)ccc1OCc1ccc(F)c(F)c1 | 3.03%
7 | Cc1nc(NCCc2c[nH]cn2)cc(NCc2ccccc2)n1 | 3.83%
8 | CCN(CC)S(=O)(=O)c1ccc(Cl)c(C(=O)Nc2ccc3nc(C)sc3c2)c1 | -2.24%
9 | O=C(/C=C/c1ccc(Cl)c(Cl)c1)NCCCCCN1CCC(CCNC(=O)/C=C/c2ccccc2F)CC1 | 2.07%
10 | Cc1cccc2nc(-c3ccc(-c4ccc(NC(=O)Nc5cccc(C#N)c5)cc4)s3)[nH]c12 | 9.25%
11 | COc1ccc(NC(=O)C2c3ccccc3C(=O)N(C3CCCC3)C2c2cccs2)c(OC)c1 (stereo not given) | 1.15%
12 | CC(C)CCN1CCC(Oc2cccc(NC(=O)c3ccc(C(F)(F)F)cc3)c2)CC1 | 1.54%
13 | N#CCCN1CCN(Cc2cccc(-c3ccc(-c4nc5ccccc5[nH]4)s3)c2)CC1 | -1.29%
14 | O=C(NCCN1CCOCC1)c1ccc(-c2ccc(CNCCCc3ccccc3)cc2)nc1 | -1.5%
15 | O=C(C=Cc1ccc(F)cc1)N1CCN(S(=O)(=O)c2ccc(Cl)cc2)CC1 | 0.4%
